# Screening results: PubChem BioAssay, National Center for Advancing Translational Sciences (NCATS)
# Shown are actives, neighbours in structure and some others; about 21% of the full set was active somewhere.
# ClpP mod = qHTS Assay for Activators of ClpP; ATP-dependent Clp protease proteolytic subunit (Bacillus subtilis (strain 168)), P80244; purified B. subtilis ClpP, FRET peptide cleavage, 20 min; Potency, µM (titrated, usually from 57.5 µM), inactives show top-dose activity change, negative = active; 340,000 compounds, 1.9% hits; active = well fitted falling curve with a large enough effect; inconclusive = small, poorly fitted or top-dose-only effect; inactive = no such curve, though single readings can be large or run the other way; note: potency is the fitted concentration of half-maximal effect; the source files actives as falling curves though it sought activators and does not explain the sign; nearly all actives have a fitted effect of over 65% in size
# Target sequence (P80244 whole entry, looked up): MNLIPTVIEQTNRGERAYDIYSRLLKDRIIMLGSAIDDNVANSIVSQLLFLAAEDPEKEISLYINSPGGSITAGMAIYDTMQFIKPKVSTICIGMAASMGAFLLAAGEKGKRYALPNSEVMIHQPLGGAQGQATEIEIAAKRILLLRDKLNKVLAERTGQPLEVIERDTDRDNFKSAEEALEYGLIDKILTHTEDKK
#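 FRET quenching reversal measured ClpP activation: 10 microg/mL B. subtilis ClpP at pH 8 with the FRET-FV decapeptide, read at 430 nm after 320 nm excitation. The 20-min minus 0-min signal was scaled between DMSO/no-enzyme wells and ADEP (5.8 microM final).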
# DRD3 agonist = activates the human D3 dopamine receptor; P35462; D3R DiscoveRx beta-arrestin cells, luminescence, 90 min; max activation, %; 410,000 compounds, 0.58% hits; AID 652048; in the data active = max activation above about 30%; note: 0% is about no effect
# Target sequence (P35462 whole entry, looked up): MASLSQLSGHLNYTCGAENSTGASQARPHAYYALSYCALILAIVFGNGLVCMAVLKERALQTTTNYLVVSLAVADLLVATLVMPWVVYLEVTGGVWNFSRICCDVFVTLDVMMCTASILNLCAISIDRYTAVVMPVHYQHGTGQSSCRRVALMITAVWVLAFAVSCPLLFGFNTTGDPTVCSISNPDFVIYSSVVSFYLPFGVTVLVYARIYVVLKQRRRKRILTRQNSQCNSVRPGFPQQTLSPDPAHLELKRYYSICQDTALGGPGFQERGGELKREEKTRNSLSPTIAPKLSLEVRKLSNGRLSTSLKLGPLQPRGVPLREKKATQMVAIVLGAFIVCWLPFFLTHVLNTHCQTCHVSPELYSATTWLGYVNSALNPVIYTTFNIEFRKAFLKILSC
#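 Agonist mode: compounds and dopamine controls were applied to plated cells for 90 min at 37 degrees C after an overnight attachment at 1500 cells/well. Luminescent read-out followed 30 - 60 minutes at room temperature with DiscoveRx detection reagent.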
# TDP1 cell noCPT = qHTS for Inhibitors of human tyrosyl-DNA phosphodiesterase 1 (TDP1): qHTS in cells in absence of CPT | Potency, µM (series often up to 46.2 µM), inactives show at the top dose activity change, negative = growth inhibition, most hits filed as inhibitors | DT40 Tdp1-/- hTDP1 cells, no CPT, ATP luminescence, 48 h | 420,000 compounds, 15% hits; note: potency is the fitted concentration of half-maximal effect; % is set by controls: 0 for no effect and ±100 for the full control effect; nearly all actives have a fitted effect of over 55% in size
#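 Cells were dispensed at 400 per well, compounds added by pin tool, plates incubated ≥48 hr at 37 °C, then CellTiter-Glo added for 30 min at room temperature before luminescence reading. Line: DT40 Tdp1-/- complemented with hTDP1; camptothecin omitted.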
# DT40 TDP1 CPT = growth inhibition of DT40 Tdp1-/-;hTDP1 cells with camptothecin (screen for TDP1 inhibitors). Potency, µM (series often up to 46.2 µM), without a hit: top-dose activity change, negative = growth inhibition, actives largely listed as inhibitors. chicken DT40 Tdp1-/-;hTDP1 cells + 20 nM CPT, ATP luminescence, 48 h. 420,000 compounds, 12% hits; note: potency is the fitted concentration of half-maximal effect; % is set by controls: 0 for no effect and ±100 for the full control effect; nearly all actives have a fitted effect of over 55% in size
#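 Chicken DT40 Tdp1-/- cells complemented with human TDP1, 400 cells/well, exposed to compounds plus 20 nM camptothecin for at least 48 h at 37 C; viability read as ATP content by CellTiter-Glo luminescence.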
# D3 antag = blocks the human D3 dopamine receptor. P35462. D3R cells, DiscoveRx beta-arrestin luminescence, antagonist mode; active compounds read low. max response, negative = inhibition, %. 360,000 compounds, 2.5% hits; in the data active = max response below about -50%; inconclusive = no clear call, values can overlap the other calls; note: % is set by controls: 0 for no effect and ±100 for the full control effect
#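 Cells expressing the human receptor were seeded at 1500 cells/well, incubated overnight at 37 degrees C in 5% CO2, then exposed to library compounds with dopamine controls for 90 minutes at 37 degrees C before luminescent detection.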
# IL-1B inflam inh = inhibitors of inflammasome signaling (IL-1 beta secretion) | THP-1 LPS/ATP IL-1B secretion, AlphaLISA, 16 h; active compounds read low | activity change, % at 57.5 µM | 360,000 compounds, 4.7% hits; in the data active = activity change below about -50%; inconclusive = mostly about -30% to -49%; note: % is set by controls: 0 for no effect and ±100 for the full control effect
#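 THP-1 cells pretreated 1 hr with compounds (up to 57.5 uM final), then stimulated with LPS (250 ng/mL final) plus ATP (1.25 mM final); secreted IL-1B measured by AlphaLISA after 16 hr, decreased signal indicating inhibition.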
# ClpP inh valid = Bacillus subtilis ClpP inhibition, validated hit | shares compounds with ClpP mod | purified B. subtilis ClpP, FRET-FV substrate cleavage, 20 min | Potency, µM (series often up to 57.5 µM), without a hit: top-dose activity change, negative = inhibition, usual class: inhibitors | 470 compounds, 40% hits | AID 743245; note: potency is the fitted concentration of half-maximal effect; % is set by controls: 0 for no effect and ±100 for the full control effect; nearly all actives have a fitted effect of over 70% in size
# Active calls of the source: *; ? = inconclusive; · = not tested or not shown. Unless noted, calls come from the whole dose curve; as a rule, active = well fitted inhibition curve with a large enough effect; inconclusive = small, poorly fitted or top-dose-only effect; inactive = flat fitted curve, though single readings scatter.
SMILES,ClpP mod,DRD3 agonist,TDP1 cell noCPT,DT40 TDP1 CPT,D3 antag,IL-1B inflam inh,ClpP inh valid
O=C(NC1CCCN(Cc2ccc(Cl)cc2)C1)c1c(F)ccc(F)c1F (centres undefined),·,-5.8,-10.4%,-34.8%,-9.8,24.7,·
O=C(O)c1ccccc1NC(c1ccccc1)c1ccc2cccnc2c1O (centres undefined),150.5%,-1.9,?,14.6µM*,-95.3*,27.0,?
O=C(CCc1nc2ccccc2c(=O)[nH]1)Nc1cc(C(F)(F)F)ccc1N1CCCC1,5.0%,-0.1,-0.8%,-19.0%,-1.8,69.1,·
COC(=O)c1c(OCc2ccccn2)cc(=O)n2c1CCN(Cc1cccc(C(F)(F)F)c1)CC2,·,·,-8.1%,7.1%,·,·,·
COc1ccc(C(=O)n2cc(C(=O)c3cc(C)ccc3O)cn2)cc1OC,96.3%,-0.9,?,?,-4.9,0.0,6.0%
COc1ccc(NC(=O)Cn2c(=O)oc3cc(S(=O)(=O)N4CCCC4)ccc32)c(OC)c1,-2.1%,-0.5,?,?,19.5,11.1,·
CC(C)CCC(C(=O)NC(C)c1ccccc1)C(=O)NC(C)c1ccccc1 (centres undefined),·,-7.1,-4.8%,1.5%,-19.3,23.8,·
COc1ccc(-c2ccnc(-c3ccc(OCCCF)cc3)n2)cc1,7.94µM*,9.2,?,?,-27.2,3.0,-6.8%
COc1ccc(NC(=O)c2oc3ccccc3c2NC(=O)c2ccco2)c(OC)c1,356.5%,48.6*,?,6.31µM*,29.0,8.1,?
Cc1onc(-c2c(F)cccc2Cl)c1C(=O)OCC(=O)NC(c1ccccc1)c1ccccc1,0.4%,0.2,?,?,12.1,-27.4,·
Cc1ncoc1C(=O)N1CCOc2ccc(CN3CCC(Oc4cccnc4)CC3)cc2C1,·,·,-24.2%,7.5%,·,·,·
CC(/C=N/NC(=O)c1nnn(-c2nonc2N)c1CN(C)C)=C\c1ccco1,·,15.2,-21.9%,-19.0%,-17.2,-0.7,·
COc1ccccc1N(CC(=O)Nc1ccc2c(c1)OCCO2)S(=O)(=O)c1ccc(C)cc1,5.01µM*,-25.4,9.2µM*,?,7.7,-9.6,0.0%
Cc1cc(Br)cn2c(Cc3ccccc3C(F)(F)F)c(-c3cccc(Br)c3)nc12,-4.4%,1.4,-16.7%,-7.6%,11.4,45.0,·
CCc1ccc(NC(=O)c2c(Cl)nc(C)c(Cl)c2C)cc1,43.4%,7.5,25.9µM*,?,9.9,-0.6,-0.2%
Cc1ccc(-c2nnc(-c3ccc(NC(=O)Cc4cccs4)cc3)o2)cc1,3.55µM*,4.5,18.4µM*,14.6µM*,11.8,17.9,?
Nc1c(C(=O)NCCN2CCOCC2)c2nc3ccccc3nc2n1-c1cccc(F)c1,10µM*,3.9,?,?,-3.6,-62.7*,21.7µM*
CCCC(=O)Nc1cc(-c2nc3ncccc3o2)ccc1C,3.16µM*,1.6,6.7%,-5.0%,0.0,-2.5,24.3µM*
CC(=O)c1ccccc1NC(=O)c1ccc(N2CCCC2=O)cc1,·,-16.6,?,?,6.4,?,·
CCc1ccc(-c2nc(CS(=O)CC(=O)O)c(C)o2)cc1 (centres undefined),-18.7%,10.4,0.4%,?,-6.1,52.4,·
COc1cccc2c1cc1c(=O)n(CC(=O)O)nc(C)n12,26.6%,7.0,0.8%,6.5%,·,·,·
COc1cc2c(cc1O)CCN(C(=O)CSc1nncn1C)[C@@H]2C,0.2%,16.1,3.5%,-14.8%,34.2,17.8,·
CCOc1ccccc1NC(=O)c1cc2ccccc2o1,53.2%,-0.9,?,-17.8%,-0.8,43.7,-14.3%
CCOc1ccc(-c2nnc(SCC(=O)NC3CCCC3)nc2-c2ccc(OCC)c(OC)c2)cc1OC,-21.8%,5.3,?,?,·,·,·
FC(F)(F)c1cc(-c2ccc(Cl)cc2)nc2ncnn12,2.82µM*,-3.8,2.0%,-12.4%,0.3,-12.4,17.2µM*
SMILES,ClpP mod,DRD3 agonist,TDP1 cell noCPT,DT40 TDP1 CPT,D3 antag,IL-1B inflam inh,ClpP inh valid
CCc1ccc2[nH]c(C(=O)Nc3ccc(C)c(F)c3)cc2c1,22.5%,-14.0,-20.7%,-14.8%,-18.5,-14.2,5.8%
O=C(CNC(=O)c1cccc(F)c1)NC1CC1,3.55µM*,2.2,-2.9%,-2.1%,2.9,2.1,-0.7%
O=C(Nc1ccccc1N1CCOCC1)c1cccnc1,0.7%,7.7,-1.8%,-17.8%,5.2,8.9,·
COc1ccc(C(=O)Nc2ccccc2-c2nnn(CC(=O)NCc3ccco3)n2)cc1,36.4%,-11.6,-14.2%,-23.0%,20.2,-17.3,?
Cc1cc(N)nc2nc(C(F)(F)F)nn12,0.0%,-1.3,-8.9%,0.3%,-13.7,7.1,·
CCC(=O)Nc1ccc(-c2nnc(-c3ccccc3)o2)cc1,2.82µM*,-1.2,1.4%,-3.5%,12.6,-14.4,7.69µM*
CCOc1ccc(S(=O)(=O)Nc2ccc(C(=O)N3CC(C)OC(C)C3)cc2)cc1 (centres undefined),5.62µM*,-7.9,-21.9%,?,-8.3,7.9,-0.4%
O=C(NNC(=O)c1cccs1)c1cccc(F)c1,·,-8.5,-3.9%,3.0%,1.2,-8.5,·
CCCC(C)C(=O)Nc1ccc2c(c1)OCCO2 (centres undefined),3.55µM*,-1.3,-2.9%,15.6%,-11.6,15.9,-0.3%
